In ChEMBL document CHEMBL4513146, “CO-ADD screening of Karazin Kharkiv National University (Ukraine) compounds” one finds Inhibition data, which are given here for 71 compounds.

Results with a measured potency or affinity are listed apart.

One assay has as its system Staphylococcus aureus. Conditions: Concentration 32 ug.mL-1;; ASSAY_TEST Inhibition of Bacterial Growth; detection method Absorption (OD600); MEDIA CAMHB; plate type 384well; NBS; CORNING #3640; time 18 hr.
In another assay the test system is Escherichia coli. As to conditions: Concentration 32 ug.mL-1;; ASSAY_TEST Inhibition of Bacterial Growth; detection method Absorption (OD600); MEDIA CAMHB; plate type 384well; NBS; CORNING #3640; time 18 hr.

The term Inhibition denotes the change of the read-out against control, counted positive when it falls. In the case of `CCCCOc1ccc(-c2cc3c4nnc(SCC(=O)NCc5ccc(OC)cc5)n4ccn3n2)cc1`, the figures for the Inhibition in the assay with Staphylococcus aureus and in the assay on Escherichia coli were -2.43% and -7.34%, respectively.
In the same order, the values of `Cc1ccc(-c2cc3c4nn(CC(=O)N5CCN(c6ccc(F)cc6)CC5)c(=O)n4ccn3n2)cc1C` are 6.16% and 1.43%.
In the same order, the values of `COc1ccc(NC(=O)Cn2c(=O)c3nnc(C(C)C)n3c3ccccc32)cc1` are 4.5% and -6.7%.
In the same order, the values of `Cc1cc(Br)ccc1NC(=O)Cn1nc2c(Sc3cccc(F)c3)nccn2c1=O` are 10.13% and -1.3%.
On to `Cc1ccc(NC(=O)Cn2nc3ccc(SC(C)(C)C)nn3c2=O)c(C)c1`, for which the Inhibition is 13% in the assay with Staphylococcus aureus and -1.14% in the assay with Escherichia coli.
Consider `COC(=O)c1ccc(Cn2nc3ccc(S(=O)(=O)N4CCCCCC4)cn3c2=O)o1`, for which the results for the Inhibition in the assay with Staphylococcus aureus and in the assay on Escherichia coli were -11.6% and -1.2%, respectively.
For `COC(=O)c1ccc(NC(=O)Cn2nc3c(Oc4ccccc4C)nccn3c2=O)cc1`, in that order: -13.52% and 1.22%.
Turning to `COc1cccc(-n2ccn3c(SCc4c(F)cccc4Cl)nnc3c2=O)c1`, the Inhibition is on record as 2.96% in the assay on Staphylococcus aureus and -9.46% with Escherichia coli.
In the case of `Cc1ccc(-n2ccn3c(=O)n(Cc4ccc(Cl)cc4)nc3c2=O)cc1C`, the Inhibition in the assay with Staphylococcus aureus was 0.27%; in the assay on Escherichia coli, -1.91%.
For `CC(C)CCNC(=O)CSc1nnc2c(=O)n(Cc3ccc(F)cc3)ccn12`, the Inhibition was 8.45% with Staphylococcus aureus and -0.48% in the assay on Escherichia coli.
For `O=c1c2sccc2n2c(=O)n(Cc3ccc(F)cc3)nc2n1Cc1cccs1`, in that order: 13.21% and -2.41%.
In the same order, the values of `O=C(CSc1nnc2c(=O)n(-c3cccc(F)c3)ccn12)c1ccc(F)cc1` are 5.39% and 1.51%.
Take `COc1cc(NC(=O)C(C)Sc2nnc3c(=O)n(-c4ccc(C)c(C)c4)ccn23)cc(OC)c1` (configuration not stated): the Inhibition in the assay on Staphylococcus aureus is -0.67%; in the assay with Escherichia coli, -10.24%.
For `CC(=O)c1ccc(NC(=O)Cn2nc3c(SC4CCCCC4)nccn3c2=O)cc1`, in that order: 3.51% and -2.6%.
For `Cc1ccc(CN(c2ccc(C(C)C)cc2)S(=O)(=O)c2cccn3cnnc23)cc1`, in that order: 21.94% and 4.59%.
In the same order, the values of `COc1cccc(Oc2nccn3c(=O)n(CC(=O)NCc4cccs4)nc23)c1` are 7.35% and -2.75%.
Turning to `Cc1ccc(Oc2nccn3c(=O)n(CC(=O)Nc4ccc(C)cc4Cl)nc23)cc1`, the Inhibition in the assay with Staphylococcus aureus is listed as 6.09%; with Escherichia coli, 0.24%.
In the same order, the values of `Cc1ccc(N(Cc2cc(F)cc(F)c2)S(=O)(=O)c2cccn3c(C)nnc23)cc1` are 11.96% and -4.21%.
For `COc1cccc(NC(=O)Cn2nc3c(Sc4ccccc4)nccn3c2=O)c1`, in that order: 6.76% and 0.48%.
As to `CCOc1ccc(NC(=O)Cn2nc3c4cc(-c5ccc(C)c(C)c5)nn4ccn3c2=O)cc1`, the Inhibition in the assay with Staphylococcus aureus was -9.23%; with Escherichia coli, 1.9%.
For `CC(C)Cn1c(=O)c2sccc2n2c(=O)n(Cc3ccccc3Cl)nc12`, in that order: 2.13% and -6.09%.
Regarding `Cc1ccc(-c2ccc3nn(Cc4ccc5c(c4)OCO5)c(=O)n3n2)cc1C`, the Inhibition in the assay with Staphylococcus aureus is -7.66%; in the assay on Escherichia coli, -8.33%.
`CCc1nnc2c(S(=O)(=O)N(Cc3cc(F)cc(F)c3)c3cccc(F)c3)cccn12`: the Inhibition is 2.06% in the assay on Staphylococcus aureus and -5.05% with Escherichia coli.
Take `CCOc1ccc(-n2ccn3c(SC(C)C(=O)Nc4cc(OC)cc(OC)c4)nnc3c2=O)cc1` (configuration not stated): the Inhibition came out at 1.84% in the assay on Staphylococcus aureus and 2.97% in the assay with Escherichia coli.
In the same order, the values of `COC(=O)c1ccc(NC(=O)Cn2nc3c(Oc4ccccc4)nccn3c2=O)cc1` are 1.06% and -10.41%.
For `CCOc1ccc(-n2ccn3c(SCC(=O)Nc4cc(F)ccc4F)nnc3c2=O)cc1`, in that order: -3.91% and 1.2%.
Take `CC(C)c1ccc(NC(=O)Cn2nc3c(N4CCCC4)nccn3c2=O)cc1`: the Inhibition in the assay on Staphylococcus aureus was 2.8%; with Escherichia coli, -0.46%.
For `Cc1ccc(-c2cc3c4nn(CC(=O)Nc5ccc(F)cc5Cl)c(=O)n4ccn3n2)cc1`, in that order: -0.44% and -5.61%.
In the same order, the values of `Cc1cccc(NC(=O)Cn2nc3c(Sc4ccccc4)nccn3c2=O)c1` are -16.15% and -1.95%.
Regarding `O=C(Cn1nc2c(SC3CCCCC3)nccn2c1=O)Nc1ccccc1Br`, the values for the Inhibition with Staphylococcus aureus and with Escherichia coli were -0.6% and -5.42%, respectively.
For `Cc1cc2nn(CC(=O)Nc3ccc(C)c(F)c3)c(=O)n2c(Nc2ccc(C)c(F)c2)n1`, in that order: 6.9% and -1.96%.
In the same order, the values of `COc1ccc(NC(=O)Cn2nc3nc(Nc4ccc(F)cc4)ccn3c2=O)cc1F` are -2.83% and -10.06%.
For `COc1ccc(CN(c2ccc(OC)cc2)S(=O)(=O)c2ccc3nnc(C)n3c2)cc1`, in that order: 4.23% and -1.31%.
For the compound `CCOc1ccc(-n2ccn3c(SCC(=O)Nc4ccc(C)cc4Cl)nnc3c2=O)cc1`, the Inhibition with Staphylococcus aureus was 8.62%; with Escherichia coli, -1.13%.
For `COc1cccc(Sc2nc3ccccc3n3c(=O)n(CC(=O)Nc4ccc(C)cc4)nc23)c1`, in that order: 4.18% and -1.95%.
For `O=C(CSc1nnc2c(=O)n(-c3ccccc3)ccn12)Nc1cc(F)ccc1F`, in that order: 5.32% and -13.66%.
Take `O=C(CSc1nnc2c(=O)n(-c3ccc(F)cc3)ccn12)NCC1CCCO1` (configuration not stated): the results for the Inhibition in the assay on Staphylococcus aureus and in the assay on Escherichia coli were 0% and -8.97%, respectively.
For the compound `Cc1ccc(Sc2ccc3nn(CC(=O)Nc4cccc(Cl)c4)c(=O)n3n2)cc1`, the Inhibition was -1.85% in the assay on Staphylococcus aureus and -11.91% in the assay on Escherichia coli.
As to `Cc1ccc2c(c1)N(C(=O)Cn1nc3ccc(SCc4ccc(Cl)cc4)nn3c1=O)CCO2`, the Inhibition with Staphylococcus aureus is reported as 2.18%; in the assay on Escherichia coli it was -5.63%.
For `COc1ccc(NC(=O)C(C)Sc2nnc3c(=O)n(-c4ccccc4)ccn23)cc1` (configuration not stated), in that order: 4.59% and 4.26%.
As for `O=c1n(Cc2cccc(C(F)(F)F)c2)nc2ccc(S(=O)(=O)N3CCCCC3)cn12`, the figures for the Inhibition in the assay with Staphylococcus aureus and with Escherichia coli were 14.29% and 0.28%, respectively.
In the same order, the values of `COc1ccccc1-n1ccn2c(SCC(=O)Nc3ccc(C)cc3C)nnc2c1=O` are 14.03% and -4.75%.
For `O=C(Cn1nc2c(Oc3ccccc3)nccn2c1=O)Nc1ccc(Br)cc1F`, in that order: -5.68% and -11.64%.
As to `CCc1nnc2c(SCC(=O)Nc3cccc(C(C)=O)c3)nc3ccccc3n12`, the Inhibition in the assay on Staphylococcus aureus was 2.41%; in the assay on Escherichia coli, 4.71%.
For `Cc1cc(C)cc(Nc2nc(C)cc3nn(CC(=O)Nc4ccc(Cl)cc4)c(=O)n23)c1`, in that order: -9.56% and 0.58%.
With `COc1ccc2[nH]cc(C(=O)CSc3nnc4c(=O)n(-c5ccc(C)c(C)c5)ccn34)c2c1`, the Inhibition with Staphylococcus aureus is 17.24%; in the assay with Escherichia coli it was -2.44%.
For `COc1ccccc1NC(=O)Cn1nc2c(SCc3ccc(Cl)cc3)nccn2c1=O`, in that order: 2.82% and -8%.
In the same order, the values of `Cc1ccc(-c2cc3c4nnc(CCC(=O)NCc5ccc(F)c(Cl)c5)n4ccn3n2)cc1C` are 9.12% and -0.93%.
For `Cc1ccc(C)c(NC(=O)Cn2nc3c4cc(-c5ccc(C)c(C)c5)nn4ccn3c2=O)c1`, in that order: 4.52% and -6.72%.
As to `CCc1nnc2c(S(=O)(=O)N(Cc3ccc(OC)c(F)c3)c3ccccc3)cccn12`, the Inhibition in the assay on Staphylococcus aureus was 14.47%; in the assay with Escherichia coli, 1.05%.
In the same order, the values of `Cc1cc(C)cc(NC(=O)CSc2nnc3c(=O)n(-c4ccc(Br)cc4)ccn23)c1` are 9.26% and -3.09%.
In the same order, the values of `COc1ccc(-c2cc3c4nnc(CCC(=O)NCc5cccs5)n4ccn3n2)cc1` are 11.44% and 4.51%.
In the case of `Cc1nnc2ccc(S(=O)(=O)N(Cc3ccccc3F)c3cccc(Cl)c3)cn12`, the Inhibition in the assay with Staphylococcus aureus is recorded as 2.13%; with Escherichia coli it was -7.6%.
In the same order, the values of `Cc1cccc(Sc2nccn3c(=O)n(CC(=O)N4CCN(c5ccccc5)CC4)nc23)c1` are 12.14% and -10.39%.
In the same order, the values of `COc1cccc(-n2ccn3c(SCc4cccc(F)c4)nnc3c2=O)c1` are 11.5% and -8.02%.
In the same order, the values of `N#CCn1nc2n(Cc3ccccc3)c(=O)c3ccc(C(=O)NC4CCCCC4)cc3n2c1=O` are -2.91% and -12.22%.
Take `NC(=O)C1CCN(C(=O)CCc2nnc3c(N4CCCCC4)nc4ccccc4n23)CC1`: the Inhibition was 14.39% in the assay with Staphylococcus aureus and 0.84% in the assay with Escherichia coli.
In the same order, the values of `Cc1ccc(C)c(NC(=O)Cn2nc3ccc(-c4ccc(C)c(C)c4)nn3c2=O)c1` are -1.85% and -17.07%.
For `Cc1ccc(Nc2cc(C)n3c(=O)n(CCOc4ccc(F)cc4)nc3n2)cc1`, in that order: 8.99% and -0.82%.
Regarding `Cc1ccc(NC(=O)Cn2nc3c(N4CCCC(C)C4)nccn3c2=O)cc1C` (configuration not stated), the Inhibition is reported as -5.07% with Staphylococcus aureus and -2.82% in the assay with Escherichia coli.
For `O=C(CSc1nnc2c3cc(-c4ccccc4)nn3ccn12)NCc1ccccc1Cl`, in that order: -4.46% and -7.31%.
In the same order, the values of `O=C(Cn1nc2ccc(-c3ccccc3)nn2c1=O)Nc1ccc(F)cc1` are 1.63% and -4.86%.
For `Cc1ccccc1Oc1nccn2c(=O)n(CC(=O)Nc3cc(F)ccc3F)nc12`, the Inhibition was 11.37% in the assay with Staphylococcus aureus and -2.39% in the assay on Escherichia coli.
For `O=C(Cn1nc2c3cc(-c4ccc(Cl)cc4)nn3ccn2c1=O)Nc1ccc2c(c1)OCCO2`, in that order: -0.49% and -1.57%.
In the same order, the values of `CC(C)CCNC(=O)Cn1nc2n(Cc3ccco3)c(=O)c3sccc3n2c1=O` are 8.27% and 0.93%.
In the same order, the values of `COc1ccc(N2CCN(C(=O)Cn3nc4ccc(-c5ccc(Cl)cc5)nn4c3=O)CC2)cc1` are 9.33% and -1.38%.
Consider `N#Cc1ccc(NC(=O)Cn2nc3c(SC4CCCCC4)nccn3c2=O)cc1`, for which the Inhibition was 7.35% in the assay on Staphylococcus aureus and -8.54% with Escherichia coli.
In the same order, the values of `CCOC(=O)c1ccccc1NC(=O)Cn1nc2c3cc(-c4ccc(Cl)cc4)nn3ccn2c1=O` are 7.33% and 2.34%.
For `COc1cccc(CSc2nnc3c(=O)n(-c4ccccc4OC)ccn23)c1`, in that order: -2.45% and 1.01%.
As for `COc1ccc(NC(=O)Cn2nc3ccc(-c4ccccc4)nn3c2=O)cc1`, the figures for the Inhibition in the assay on Staphylococcus aureus and in the assay with Escherichia coli were 6.57% and -0.4%, respectively.
Turning to `O=C(Cn1nc2c3cc(-c4ccc(F)cc4)nn3ccn2c1=O)N1CCN(c2ccccc2F)CC1`, the Inhibition in the assay on Staphylococcus aureus is -6.33%; in the assay with Escherichia coli, 3.42%.
